Experimental findings from PubChem BioAssay are described below.

This assay is described as follows: small-molecule microarray binders of probe aNog, primary screen, biochemical, biotinylated probe, 635/667 nm fluorescence (AID 1115).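 Also: probe is biotinylated aNog protein used at 0.15 µg/mL for 1 h at 4 C; z-score combines 667 nm fluorescence of each spot with its signal to noise.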 Particulars: higher = more signal.
With `CO[C@H]1O[C@H](CO)[C@@H](OC(=O)Nc2ccc3c(c2)OCO3)[C@H](OC(=O)Nc2ccc3c(c2)OCO3)[C@@H]1OC(=O)Nc1ccc2c(c1)OCO2`, the composite z-score was determined as 0.909.
Next, `CCOC(=O)C[C@H]1[C@H](OC(=O)c2ccccc2-c2ccccc2)[C@@H](NC(=O)c2ccc3ccccc3c2)c2cc(OCCCO)ccc2N1C(=O)c1ccccc1`: 0.0043.
Take `CC(C)[Si]1(C(C)C)OCc2cc(-c3ccc(-c4ccc(Cl)c(Cl)c4)o3)nc(-c3ccccc3)c21`: the composite z-score was -0.418.
With `COc1ccc([C@H]2OC[C@@H]3C[C@H](Cc4ccccc4)C(=O)N32)cc1`, the composite z-score was -0.113.
In turn, `COC(=O)C(CC#Cc1ccc2c(c1)[C@]1(C(=O)N2)[C@H](c2ccc(O)cc2)N2[C@H](c3ccccc3)[C@H](c3ccccc3)OC(=O)[C@H]2[C@@H]1C(=O)NC[C@H](O)c1ccccc1)C(=O)OC` gave a composite z-score of 0.0169.
With `CC(=O)N1CC2(CC2)CC1c1ccccc1` (stereo not given) the figure was 2.15.
`COc1ccc([Si](C)(C)[C@@H]2[C@@H](CC(=O)N3CCC[C@H]3CO)O[C@]3(C(=O)N(Cc4cccc(N5C(=O)COc6ccccc65)c4)c4ccccc43)[C@H]2C)cc1` registered a composite z-score of -0.368.
For the molecule `O=c1cccc(-c2ccc([N+](=O)[O-])cc2)o1`, the composite z-score is -0.208.
Next, `N[C@@H](Cc1ccccc1)C(=O)NCc1cn(Cc2ccccc2)nn1`: -0.245; `O=C1C2C=CC(C(O)c3cccc(O)c3)N(Nc3ccc([N+](=O)[O-])cc3)C2C(=O)N1c1ccccc1` (stereo not given): -0.163.
Molecule `CC(C)c1ccc(NN2C(C(O)c3ccc(F)cc3)C=CC3C(=O)N(c4ccccc4)C(=O)C32)cc1` (stereo not given) came in with a composite z-score of 1.75.
Next, `C=CC[C@@H](OC(=O)Nc1ccc(SC)cc1)c1ccc(O)c(F)c1`: -0.036.
`COc1cc2c(cc1O)C(C1CC1)N(C)CC2` (stereo not given) came in with a composite z-score of -0.139.
Molecule `O=C1CS(=O)(=O)C(c2cccc([N+](=O)[O-])c2)N1c1ccccc1` (stereo not given) gave a composite z-score of -0.217.
With `COC(=O)[C@@H]1N=C(c2ccc(OCCCO)cc2)O[C@@H]1c1ccccc1` the figure was -0.59; with `O=C1NC(=O)C2C1C=CC(C(O)c1ccco1)N2Nc1ccc(Cl)cc1Cl` (stereo not given), -0.3.
In turn, `COc1ccc([Si](C)(C)[C@@H]2[C@@H](CCO)O[C@]3(C(=O)N(Cc4cccc(NC(=O)[C@H](C)O)c4)c4ccccc43)[C@H]2C)cc1` displayed a composite z-score of 0.638.
`CCCN1C(=O)[C@]2(Cc3ccccc31)N=C(c1ccc(OCCCO)cc1)O[C@@H]2c1ccccc1` showed a composite z-score of 0.401.
`CN(C)C(=O)[C@@]1(Cc2ccccc2)N=C(c2ccc(OCCCO)cc2)O[C@H]1c1ccccc1` had a composite z-score of -0.332.
As to `COCCOC(=O)N1C(=O)[C@@]2(c3cc(C#CC4(O)CCCCCC4)ccc31)[C@H](c1ccc(O)cc1)N1[C@H](c3ccccc3)[C@H](c3ccccc3)OC(=O)[C@H]1[C@@H]2C(=O)N1CCN(c2ncccn2)CC1`, the composite z-score is -0.679.
Molecule `COc1ccc(CCNC(=O)[C@@]2(Cc3ccccc3I)c3ccccc3C(=O)N(C3CCCCC3)[C@H]2c2ccc(CO)cc2)cc1` returned a composite z-score of -0.158.
Molecule `CCOC(=O)C=Cc1cccc(C)c1O` showed a composite z-score of -0.288.
For `C=CCC(OC(C)=O)[C@@H]1[C@@H](N(Cc2ccc(-c3cccc(C(F)(F)F)c3)o2)C(=O)Cc2ccc(OC)cc2)c2cc(OCCCO)ccc2N1C(=O)c1ccc(-c2ccccc2)cc1` (stereo not given in full), the composite z-score was -0.577.
In turn, `O=C1[C@H]2C=C(I)[C@H](C[C@@H]2OCCOCCO)[C@@]12CO2` returned a composite z-score of 0.101.
Next, `C#Cc1cc2ccccc2oc1=O`: -0.396.
Take `O=C(Cc1ccccc1)[C@H]1C2C=CCCC(c3ccccc3)=C2CN1Cc1ccccc1` (stereo not given in full): the composite z-score was determined as 0.0326.
With `O=C1O[C@@H](c2ccccc2)[C@@H](c2ccccc2)N2[C@@H](c3ccc(OCCO)cc3)[C@]3(C(=O)Nc4ccc(C#CC5=CCCCC5)cc43)[C@@H](C(=O)NC[C@H](O)c3ccccc3)[C@H]12` the figure was 1.74; with `COc1cc2c(cc1O)C(C1CC1)N(Cc1cccc(OC(F)(F)F)c1)CC2` (stereo not given), -0.147.
Take `[N-]=[N+]=NCc1ccccc1[C@@H]1OC(c2ccc(OCCCO)cc2)=N[C@]1(CCS(=O)(=O)c1ccccc1)C(=O)O`: the composite z-score came to 0.592.
Molecule `[N-]=[N+]=NCc1ccccc1[C@H]1OC(c2ccc(OCCCO)cc2)=N[C@@]1(Cc1ccccc1N=[N+]=[N-])C(=O)NCC(O)CO` (stereo not given in full) yielded a composite z-score of 1.63.
As to `COCCOC(=O)N1C(=O)[C@@]2(c3ccccc31)[C@H](C(=O)NC[C@H](O)c1ccccc1)[C@H]1C(=O)O[C@H](c3ccccc3)[C@H](c3ccccc3)N1[C@@H]2c1ccc(O)cc1`, the composite z-score was 0.39.
On to `O=C1OCCC/C=C\[C@H]2OC34C=CCN(c5ccc6ccccc6c5)C(=O)[C@H]3N(CCO)C(=O)[C@@H]4C12` (stereo not given in full), for which the composite z-score is -0.0631.
Next, `CCOC(=O)C[C@H]1[C@H](OC(=O)Cc2ccc3c(c2)OCO3)[C@@H](NC(=O)c2ccc3ccccc3n2)c2cc(OCCCO)ccc2N1C(=O)c1ccc2ccccc2n1`: -0.115.
Next, `CC[C@@H]1C=C(C(=O)O)[C@H](c2ccccc2)N1S(=O)(=O)c1ccc(C)cc1`: -0.398.
In turn, `CC(C)N1C(=O)C[C@@](C(=O)O)(c2ccc([N+](=O)[O-])cc2)[C@H]1c1ccc(CO)cc1` gave a composite z-score of -0.409.
